Molecules are shown by their SMILES. Hit rate of the full screen: of about 380,000 compounds, about 4,000 (1.1%) were called active. Roughly 3% stayed inconclusive and do not appear here. Calls come from the whole dose curve; as a rule, active = well fitted activation curve with a large enough effect; inconclusive = small, poorly fitted or top-dose-only effect; inactive = no such curve, though single readings can be large or run the other way. The list comes from a sample in which actives are over-represented; it also holds similar structures and randomly drawn compounds. Entries that show only a call come without a potency.

The values below come from PubChem BioAssay AID624202 (National Center for Advancing Translational Sciences (NCATS), 2012).
Potency is the fitted concentration of half-maximal effect.

A short description of this experiment: qHTS Assay to Identify Small Molecule Activators of BRCA1 Expression. Note: nearly all actives have a fitted effect of over 80% in size. Particulars: MCF7-BRCA1-FFLuc reporter, luminescence, 48 h; series mostly up to 46.1 µM. The source says:
Functionally, BRCA1 has been implicated in a wide array of cellular activities, including DNA damage repair, cell-cycle checkpoint control, growth inhibition, apoptosis, transcriptional regulation, chromatin remodeling, protein ubiquitylation, and mammary stem cell self-renewal and differentiation. Reduction in BRCA1 levels is associated with an increase in tumor growth and resistance to anti-estrogenic agents, such as tamoxifen, while an increase in BRCA1 expression leads to cell growth arrest and apoptosis. […] The frequent loss of BRCA1 expression in invasive breast cancers in the absence of somatic mutation has been attributed to numerous mechanisms, including hypermethylation of the BRCA1 promoter, exaggerated ubiquitylation of BRCA1 protein, and improper intracellular localization. […] Basal-like breast cancers (BLBCs) are associated with an aggressive clinical course, resistance to chemotherapy, and typically lack expression of estrogen receptor (ER), progesterone receptor (PR), and epidermal growth factor receptor 2 (HER2). BLBCs account for 10-17% of all breast cancers, have few therapeutic options, and are considered the biggest unmet need in the treatment of breast cancer. Conversely, tumors which maintain expression of functional BRCA1 are almost uniformly luminal type cancers, and are accordingly associated with more indolent clinical courses, responsiveness to endocrine therapies, and improved survival.
As such, it is possible that an increase in BRCA1 expression would enable cellular differentiation and restore tumor suppressor function, resulting in delayed tumor growth and less aggressive, more treatable breast cancers. The long term goal of this proposal is to develop a novel prevention or therapeutic agent for breast cancer patients. To accomplish this goal, the overall objective of this proposal is to access the resources provided by the NIH Molecular Libraries Roadmap Initiative and the Molecular Libraries Probe Production Centers Network (MLPCN) to discover and develop new chemical activator probes that will increase BRCA1 expression and function.
NIH Molecular Libraries Probe Production Network [MLPCN]
NIH Chemical Genomics Center [NCGC]
PI Name: Lisa Harlan-Williams, University of Kansas Medical Center
5microl of MCF7-BRCA1-FFLuc cell suspension (400 cells/microl in phenol-red free MEM) are dispensed into Greiner white solid bottom 1536-well assay plates, yielding a final well density of 2000 cells/well. Plates are incubated for 2 hours at 37 degrees C in 5% humidified CO2 to allow cell attachment. Compounds are then transferred via Kalypsys pin tool equipped with 1536-pin array (10nl slotted pins, V&P Scientific, San Diego, CA). The plates are then incubated at 37 degrees C in 5% humidified CO2 for 48 hours. The NCGC in-house luciferase substrate reagent, Buglite, is then added (2.5microl) and plates incubated for 15 minutes, before being transferred to a ViewLux high-throughput CCD imager (PerkinElmer) wherein single end-point measurements of luminescence are acquired using a clear filter. The positive control compound, genistein, will be pinned into dedicated control columns on each plate, including a 16-point 1:3 titration in duplicate, as well as a 10microM maximum activation control, allowing for the normalization of screening activity. DMSO will be pinned into a separate column as a negative control.
All screening operations will be performed on a fully integrated robotic system (Kalypsys, San Diego, CA) containing one RX-130 and two RX-90 anthropomorphic robotic arms (Staubli, Duncan, SC). Library plates will be screened starting from the lowest and proceeding to the highest concentration. Vehicle-only plates, with DMSO being pin-transferred to columns 5-48, will be inserted uniformly at the beginning and the end of each library in order to monitor and record any shifts in the background, which can be affected by reagent dispensers or loss in enzyme activity over time. […]
On the technique in general: qHTS replaces the single test concentration by a dilution series.
With `COc1ccc(NC(=O)COC(=O)c2n[nH]c3ccccc23)c(OC)c1`, the Potency result is “inactive”.
`CCc1cccc(NC(=O)CSc2nccn2C)c1`: the Potency was 12.6 µM (active).
On to `Cc1ccc(C)c(N2CCN(C(=O)CCc3nc(-c4cccc(C(F)(F)F)c4)no3)CC2)c1`, for which the Potency result is “inactive”.
With `Cc1ccc(S(=O)(=O)n2nc(C)c(S(=O)(=O)N3CCCCCC3)c2C)cc1`, the Potency result was “inactive”.
Regarding `Fc1ccccc1COc1cccc2cccnc12`, the Potency was 7.94 µM (active).
With `CCc1ccccc1NC(=O)c1cc(-c2ccc3c(c2)OCO3)on1`, the Potency entry is “inactive”.
Then `CCn1cc2nc(SCc3cccc(F)c3)n(CCc3ccccc3)c(=O)c2n1`, with “inactive”; and `S=C(c1ccc(-c2ccccc2)o1)N1CCCCC1`, with 3.98 µM (active); and `C/C(=N/NS(=O)(=O)c1ccccc1)c1ccc(NC(=O)C(F)(F)F)cc1`, with “inactive”.
As for `COC(=O)c1sccc1N/N=C(\C)c1ccc(F)c(Cl)c1`, the Potency result was “inactive”.
Under `CC(=O)Nc1cccc(-c2cnc3ccccc3n2)c1` stands 3.98 µM (active); under `CCN(c1cccc(C)c1)S(=O)(=O)c1ccc(-c2coc(C)n2)cc1`, “inactive”.
Consider `O=C(N/N=C/c1cccc([N+](=O)[O-])c1)C1CC(=O)N(c2ccc(Br)cc2)C1` (centres undefined), for which the Potency entry is “inactive”.
`COc1ccc(Cc2nc3ccc(C(=O)NCc4ccc(OC)cc4OC)cc3o2)cc1`: the Potency entry is “inactive”.
With `O=C(CSc1n[nH]c(-c2cccs2)n1)N1CCCCC1`, the Potency entry is “inactive”.
`COc1ccc(NC(=O)Cn2c(=O)n(Cc3ccc(C(=O)NCc4ccccc4Cl)cc3)c(=O)c3ccccc32)cc1`: the Potency result was “inactive”.
With `O=C(NC(=S)Nc1ccc(Br)cc1F)C1CCCCC1`, the Potency entry is “inactive”.
On to `Cc1ccc(S(=O)(=O)N2CCCCC2)cc1NC(=O)c1cccnc1`, for which the Potency result is “inactive”.
Take `NC1=NC(c2cc(F)cc(F)c2)n2c(nc3ccccc32)N1` (centres undefined): the Potency result is “inactive”.
`O=C(NCCC1=CCCCC1)c1ccc2c(c1)N(Cc1ccccc1F)C(=O)c1ccccc1S2(=O)=O`: the Potency result is “inactive”.
As for `O=C(CN1CCCCCC1)Nc1ccc(Br)cc1Br`, the Potency is 5.62 µM (active).
In the case of `O=C(O)/C=C/C(=O)NNc1ccc([N+](=O)[O-])cc1`, the Potency entry was “inactive”.
Then `CCn1nnnc1SCC(=O)c1ccc(C)cc1C`, with 6.31 µM (active).
In the case of `Cc1ccsc1C(=O)NC1CCCCC1C` (centres undefined), the Potency result was “inactive”.
Then `COC(=O)C1C(=O)c2c([nH]c(C(=O)OCCSC)c2C)CC1C` (centres undefined), with 28.2 µM (active).
As for `Cc1ccc(-n2nnnc2CNC(=O)c2ccccc2C)cc1C`, the Potency result is “inactive”.
With `CC(C)CC(=O)Nc1ccc(Cc2ccncc2)cc1`, the Potency entry was “inactive”.
With `Cc1cccc(-c2noc(CCC(=O)NC3CCCC3)n2)c1`, the Potency result is “inactive”.
Regarding `Cc1sc2ncn(CC(=O)N3CCN(c4ccc(F)cc4)CC3)c(=O)c2c1S(=O)(=O)N1CCN(c2ncccn2)CC1`, the Potency result is “inactive”.
Turning to `O=C(O)C1=C/C(=C/C=[N+]2c3cc(O)c(O[C@H]4OC(CO)[C@@H](O)[C@@H](O)[C@@H]4O)cc3C[C@@H]2C(=O)[O-])C[C@H](C(=O)O)N1` (some centres undefined), the Potency result was “inactive”.
Then `COc1ccc2c(c1)CCc1c(C(=O)N3CCc4ccccc4C3)noc1-2`, with “inactive”.
Under `Cc1cc(C)cc(-n2c(SCC(=O)NCC3CCCO3)nc3c([nH]c4ccccc43)c2=O)c1` (centres undefined) stands “inactive”; under `O=C(NCc1csc(-c2cccs2)n1)C1CC1`, 11.2 µM (active); under `COc1cc(OC)cc(C(=O)Nc2c(C(=O)Nc3ccc(F)cc3)oc3ccccc23)c1`, “inactive”.
Under `CCN1CC(CN(C)Cc2nc(-c3ccc(Cl)cc3)no2)CC1=O` (centres undefined) stands “inactive”; under `O=C(Cn1nc(CNc2ccc(Cl)cc2)[n+]2c1CCCCC2)c1ccc(Cl)cc1`, “inactive”; under `O=C(Nc1ccc(C(=O)NCc2ccccc2Cl)cc1)C1=CSCCO1`, 11.2 µM (active).
Regarding `CCn1cc2nc(SCc3ccccc3Cl)n(CCc3ccccc3)c(=O)c2n1`, the Potency result was “inactive”.
`O=C(Nc1ccc(O)cc1)c1ccc(NC(=O)c2ccco2)cc1`: the Potency is 3.16 µM (active).
On to `Cn1cccc1C(=O)OCC(=O)NCCc1ccccc1`, for which the Potency entry was “inactive”.
Under `O=C(Nc1ccc(Cl)cc1)Nc1ccc(Oc2cccnc2)nc1` stands “inactive”; under `CC(=O)Nc1ccc(NC(=O)C2CCCN(S(=O)(=O)c3ccc4c(c3)CCCC(=O)N4)C2)cc1` (centres undefined), “inactive”; under `CC(C)c1ccc(NC(=S)NC2CC3C=CC2C3)cc1` (centres undefined), 4.47 µM (active).
Under `CCCN1CN=C(NS(=O)(=O)c2ccc(NC(C)=O)cc2)NC1` stands “inactive”; under `C/C(=N\NC(=S)Nc1ccc(C)cc1)c1cc2ccccc2o1`, “inactive”.
Consider `CC1(C)Cc2ccccc2-c2c[nH]c(=O)n21`, for which the Potency entry is “inactive”.
Turning to `Cc1cccc(NC(=O)Cn2c(=O)n(CCC(C)C)c(=O)c3cccnc32)c1`, the Potency result is “inactive”.
Then `COc1ccc(CNc2nc(-c3ccc(Cl)cc3)cc(C(F)(F)F)n2)cc1`, with “inactive”; and `CCOC(=O)CNc1nc(Cl)nc(Nc2ccc(OC)cc2OC)n1`, with “inactive”.
On to `CCCCOc1ccc(C(=O)Nc2cccc(-c3nc4ccccc4o3)c2C)cc1`, for which the Potency entry was “inactive”.
Then `COCCCN1C(=O)c2ccc(C(=O)Nc3ccc(OC)cc3OC)cc2C1=O`, with “inactive”.
With `O=C(CC(=O)c1cccnc1)c1ccccc1`, the Potency entry was “inactive”.
With `Cc1ccccc1CN1CCC(CNC(=O)c2c(C)oc3ncnc(N4CCCCC4)c23)CC1`, the Potency entry was “inactive”.
With `Cc1ccc(C)c(CN2C(=O)c3ccccc3S(=O)c3ccc(C(=O)N4CCOCC4)cc32)c1` (centres undefined), the Potency result was “inactive”.
On to `N#Cc1ccc(C2N=C(c3ccccc3)NO2)cc1` (centres undefined), for which the Potency is 2.51 µM (active).
`Brc1nc2ncnc(NCc3ccco3)c2[nH]1`: the Potency result was “inactive”.
For the molecule `C[C@H](NC(=O)NCCc1ccccc1)C(=O)O`, the Potency entry is “inactive”.
In the case of `CC(=O)Nc1cccc(/C(C)=N/NC(=O)c2c(-c3ccccc3Cl)noc2C)c1`, the Potency result was “inactive”.
With `OC(CBr)CN1CCCCC1` (centres undefined), the Potency result is “inactive”.
Take `O=[N+]([O-])c1ccc(NC(=S)N2CCN(c3ccccn3)CC2)cc1`: the Potency entry was “inactive”.
Under `COc1ccc(-n2c(SCC(N)=O)nc3c(oc4ccccc43)c2=O)cc1` stands “inactive”; under `Nc1nonc1C(=O)NCCc1ccccc1`, “inactive”.
Turning to `CCc1ccccc1NS(=O)(=O)c1ccc2nc(-c3ccccc3)[nH]c2c1`, the Potency result is “inactive”.
Consider `COc1ccc2[nH]cc(CCN3C(=O)c4ccc(C(=O)O)cc4C3=O)c2c1`, for which the Potency is 10 µM (active).
Under `CCCNC(=O)c1ccc(Cn2c(SCC(N)=O)nc3ccccc3c2=O)cc1` stands “inactive”; under `COc1ccc(-c2cc(C(F)(F)F)n3nc(-c4ccccc4)cc3n2)cc1OC`, “inactive”; under `Cc1ccc(-n2c(=O)c3cccnc3n2CC(=O)NCc2ccc(F)cc2)cc1C`, “inactive”.
Take `c1csc(-c2nc(-c3ccncc3)no2)c1`: the Potency is 4.47 µM (active).
For the molecule `O=[N+]([O-])c1c(NCCO)cc(Sc2nc3ccccc3s2)c2nonc12`, the Potency entry was “inactive”.
